Screening results as filed in PubChem BioAssay.
14-3-3 Bad PPI: disrupts binding of bovine 14-3-3 zeta to phospho-Bad peptide | AID 781 | TR-FRET 14-3-3zeta/Dy647-pBad peptide displacement, 1 h | inhibition, % at 21.7 µM | actives 0.71% (n = 220,000) | P63103;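 active means inhibition above about 70%, limit read from the data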;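 further: 0% = full 14-3-3 plus peptide FRET controls and 100% = background without 14-3-3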
Mcl1-Bid inh: disrupts binding of human Mcl-1 to Bid peptide; actives 0.97% (n = 220,000); TR-FRET Mcl-1/Bid-Dy647 peptide binding, 1536-well; Q07820; inhibition, % at 21.7 µM;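 active means compounds that cut the binding signal by more than half at the single screening dose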;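 further: His-tagged Mcl-1 with europium anti-His antibody binding Bid BH3 peptide; 0% = Mcl-1 plus peptide wells and 100% = peptide-only wells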
Target sequence (Q07820 whole entry, looked up): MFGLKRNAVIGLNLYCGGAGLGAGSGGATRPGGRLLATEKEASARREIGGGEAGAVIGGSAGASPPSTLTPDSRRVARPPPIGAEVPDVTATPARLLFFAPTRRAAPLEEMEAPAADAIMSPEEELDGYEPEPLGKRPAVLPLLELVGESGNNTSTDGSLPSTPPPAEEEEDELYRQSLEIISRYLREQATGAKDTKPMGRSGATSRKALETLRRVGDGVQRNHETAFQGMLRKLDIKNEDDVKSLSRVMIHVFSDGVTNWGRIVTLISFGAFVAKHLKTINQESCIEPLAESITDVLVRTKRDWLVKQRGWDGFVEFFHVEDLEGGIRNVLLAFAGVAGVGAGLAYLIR
NCF1 inh: p47phox (human) inhibition; P14598; p47phox/p22phox peptide binding, fluorescence polarization, 2 h; inhibition, % at 24.7 µM; actives 0.53% (n = 220,000); AID 1274;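 further: 0% = p47phox with labelled peptide and 100% = labelled peptide alone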
Mcl-1 Bim block: human Bim-Mcl-1 interaction inhibition. actives 0.1% (n = 190,000). inhibition, % at 10 µM. Bead-based flow cytometry, Bim peptide-Mcl-1 binding. Q07820. AID 1009; in the data active means inhibition above about 40%;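 further: 0% = no compound tracer wells and 100% = peptide blocker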
eIF4E 4G PPI: blocks eIF4E binding to eIF4G. TR-FRET eIF4E-eIF4GI(517-606) binding, 2 h. inhibition, % at 21.7 µM. actives 0.37% (n = 220,000). AID 782;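 further: 0% = full FRET control wells and 100% = background wells lacking eIF4GI fragment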
Mcl1-Noxa inh: disrupts binding of human Mcl-1 to Noxa peptide. Q07820. TR-FRET Mcl-1/Noxa peptide binding, 2 h. inhibition, % at 21.7 µM. actives 1.5% (n = 220,000). AID 1022;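 active means compounds that cut the protein-peptide binding signal by more than 50% relative to plate controls in a single-dose test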;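 further: His-tagged Mcl-1 with rhodamine Noxa BH3 peptide and terbium anti-His antibody; 0% = Mcl-1 plus Noxa peptide wells and 100% = peptide-only wells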
* marks the source's active call; other numbers are inactive results; / = no result shown; ! = not confirmed by another sample; [ ] = remark or other dose. The list is not random: actives were taken first. Their share in the collection is about 3.3%.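 How the source made its calls, unless noted: active means inhibition above about 30% (limit read from the data); inactive means the rest.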

SMILES	14-3-3 Bad PPI	Mcl1-Bid inh	NCF1 inh	Mcl-1 Bim block	eIF4E 4G PPI	Mcl1-Noxa inh
O=C(O)c1c[nH]c2ccc(S(=O)(=O)N(CCCl)CCCl)cc12	-8	6	-11	0	-3	6
O=C1NC(=O)N(c2ccccc2)C(=O)/C1=C\c1ccc([N+](=O)[O-])s1	10	-25	-89	/	3	69*
O=C(Cc1ccccc1)OCCNC(=O)c1cccnc1	71*	47	-8	92*	-4	13
O=C1NC(=O)N(c2ccccc2)C(=O)/C1=C\C=C\c1ccccc1	-4	-1	-11	/	7	70*
CCN(CC)c1ccc(/C=C2/C(=O)NC(=O)N(CC3CCCO3)C2=O)cc1 (centres undefined)	0	-29	-95	-4	3	27
O=C1NC(=O)C(=Cc2ccc(-c3cc(Cl)ccc3[N+](=O)[O-])o2)C(=O)N1	79*	32	-20	-4	11	87*
COc1ccc(CN2CCCCC2c2cccnc2)cc1C (centres undefined)	55	-8	2	2	-8	13
CCOC(=O)c1cncn1[C@H](C)c1ccccc1	6	-9	-3	-1	4	-29
O=C(CSC1c2ccccc2-c2ccccc21)N/N=C/c1ccccc1O	2	-82	-12	-2	1	-8
Cc1c2ccncc2c(C)c2c1[nH]c1ccccc12	20	1	95*	4	23	-5
O=[N+]([O-])c1cc2c(cc1CNCCc1ccc3c(c1)OCO3)OCO2	15	56*	5	-5	1	20
CN1CCN(c2cc(N3CCCC3)c([N+](=O)[O-])cc2F)CC1	-18	-29	-3	-2	4	-6
C/C=C(\C)C(=O)OC1C(C)=C2C(C1OC(=O)CCCCC)C(C)(OC(C)=O)CC(OC(=O)CCC)C1(O)C2OC(=O)C1(C)O (centres undefined)	4	-18	-5	/	-11	-8
O=c1c(C=Nc2cccnc2Cl)c(O)n(CCCCl)c(=O)n1C1CCCCC1	-27	-4	-33	8	3	17
CN[C@H]1C[C@H]2O[C@@](C)([C@H]1OC)n1c3ccccc3c3c4c(c5c6ccccc6n2c5c31)C(=O)NC4	11	12	-13	-3	-3	62*
O=C(COC(=O)Cc1ccccc1)Nc1cccnc1Cl	1	-17	0	0	-3	-2
O=[N+]([O-])c1ccccc1CNCCc1ccc(F)cc1	66	7	-10	0	7	10
Cc1ccc(NP(=O)(c2ccccc2)c2nc3ccccc3s2)cc1 (centres undefined)	-8	-19	3	-2	11	6
Cc1cc2c(C(C)C)c(O)c(O)c(C=O)c2c(O)c1-c1c(C)cc2c(C(C)C)c(O)c(O)c(C=O)c2c1O	82*[fluorescence artefact?]	100*	-6	2	33*[fluorescence artefact?]	118*
Cn1cccc1/C=C1/C(=O)NC(=S)N(Cc2ccc(F)cc2)C1=O	-1	-40	-2	/	9	34
O=C(c1ccc(Cl)cc1)C1CCCN(Cc2ccc3ncccc3c2)C1 (centres undefined)	-6	-13	-8	0	2	-1
CCCCCCNC(=O)N[C@@H](Cc1ccc(O)cc1)C(=O)NCCC[C@H]1CN2C(=NC[C@H]2C)N1CC1CCC1	-6	-62	2	/	8	0
Cc1c(C=O)c2ccccc2n1Cc1ccc(F)cc1	-3	-12	3	0	-1	-13
COc1cccc(C2(O)CCN(CC(=O)Nc3nc(C)cs3)CC2)c1	-11	-17	-17	0	2	12
O=Cc1c(C(=O)O)n(Cc2ccc(Cl)cc2)c2ccccc12	0	-16	-101	-11	-1	65*
SMILES	14-3-3 Bad PPI	Mcl1-Bid inh	NCF1 inh	Mcl-1 Bim block	eIF4E 4G PPI	Mcl1-Noxa inh
C=Cn1ccnc1P(=S)(c1ccc(Cl)cc1)c1nccn1C=C	-10	-31	5	-1	-1	13
CCN1CCN(c2cc(N3CCCC3)c(F)cc2[N+](=O)[O-])CC1	-5	-20	3	-3	8	65*
CN1C(=O)NC(=O)/C(=C/c2ccc([N+](=O)[O-])s2)C1=O	6	-51	-14	/	1	53*
OCC[n+]1c2ccccc2nc2ccc(N3CCOCC3)cc21	-50	-27	155*	/	-21	27
O=[N+]([O-])c1cc([As](=O)(O)c2ccc(O)c([N+](=O)[O-])c2)ccc1O	-1	5	8	/	4	24
O=C1NC(=O)C(=Cc2ccc(-c3ccccc3[N+](=O)[O-])o2)C(=O)N1	10	-71	0	/	-6	21
O=C1NC(=O)N(c2ccccc2)C(=O)/C1=C\c1ccc([N+](=O)[O-])o1	57	10	-92	/	14	63*
CC(=O)Nc1ccccc1C(=O)C(=O)Nc1cccc(C(=O)N2CCC3(CC2)OCCO3)c1	-5	-5	-4	-20	-2	16
CCN(CC)c1ccc(CNCCc2ccc(F)cc2)cc1	4	-24	-5	1	1	19
CCCCCCNC(=O)N[C@H](Cc1ccc(O)cc1)C(=O)NCCC[C@H]1CN2C(=NC[C@H]2CCC)N1CC1CCC1	-11	-45	60*	/	56*	18
CCN(CC)c1ccc(/C=C2\C(=O)NC(=O)N(Cc3ccco3)C2=O)cc1	-18	-58	126*	0	4	19
Cc1cccc(N2CCc3c2nc2ccccc2c3N)c1	78*![fluorescence artefact?]	26	8	0	94*![fluorescence artefact?]	31
COc1cccc(CN2CCCCC2c2cccnc2)c1 (centres undefined)	81*	38	2	-1	13	29
COCCNP(=O)(c1ccccc1)c1nc2ccccc2s1 (centres undefined)	1	58*	-10	-2	-5	4
COC(=O)C1=C(N)Oc2cc(C)oc(=O)c2C12C(=O)Nc1ccccc12 (centres undefined)	-1	-13	5	0	0	0
CN1C(=O)NC(=O)/C(=C/c2ccc([N+](=O)[O-])o2)C1=O	25	-66	-48	/	10	24
